The results in this text go back to PubChem BioAssay AID1851 (National Center for Advancing Translational Sciences (NCATS), 2009).

Hit rate of the full screen: of about 16,000 compounds, about 5,100 (32%) were called active. Roughly 25% stayed inconclusive and do not appear here. The list shows a part of the results. Values without a mark were called inactive. The call rests on the fitted dose curve; in most records, active means well fitted curve in the direction sought with a large enough effect; inconclusive means small, poorly fitted or top-dose-only effect, or effect the other way; inactive means no such curve, though single readings can be large or run the other way.

One may read the AC50 as the concentration at which the activity in the assay is half-maximal.
On the % scale 0 is the no-effect control and ±100 the full control effect.

This test deals with Cytochrome P450 3A4 (Homo sapiens) (UniProt P08684). Description: Cytochrome panel assay with activity outcomes. As to conditions: recombinant CYP, pro-luciferin dealkylation, luminescence, p450-cyp3a4; series mostly up to 57.1 µM.
Sequence of Cytochrome P450 3A4 (Homo sapiens) (P08684 whole entry, looked up): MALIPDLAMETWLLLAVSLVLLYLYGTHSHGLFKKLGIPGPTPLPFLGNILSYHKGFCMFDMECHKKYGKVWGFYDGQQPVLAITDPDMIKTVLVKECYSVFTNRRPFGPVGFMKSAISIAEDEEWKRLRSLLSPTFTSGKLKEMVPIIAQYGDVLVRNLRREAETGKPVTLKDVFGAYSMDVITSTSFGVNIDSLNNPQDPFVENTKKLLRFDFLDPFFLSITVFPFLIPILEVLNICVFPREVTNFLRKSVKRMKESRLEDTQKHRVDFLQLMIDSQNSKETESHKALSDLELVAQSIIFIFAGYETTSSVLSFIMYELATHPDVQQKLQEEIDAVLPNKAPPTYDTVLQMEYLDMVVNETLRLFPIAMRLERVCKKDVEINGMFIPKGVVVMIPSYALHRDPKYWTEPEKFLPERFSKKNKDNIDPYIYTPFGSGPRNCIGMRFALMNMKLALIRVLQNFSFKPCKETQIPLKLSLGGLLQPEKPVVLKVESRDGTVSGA
Consider `CO[C@@H]1/C=C\O[C@@]2(C)Oc3c(C)c(O)c4c(c3C2=O)C(=N[C@H]2CC[C@H](O)O[C@@H]2C)C=C(NC(=O)/C(C)=C\C(=O)[C@@H]2C[C@@H]2[C@@H](O)[C@H](C)[C@@H](O)[C@H](C)[C@H](OC(C)=O)[C@@H]1C)C4=O`, for which the AC50 was 1.26 µM (active).

Consider `Cc1ccc(NC(=O)Nc2ncccc2C)cc1`, for which the activity, negative = inhibition is -13.7% [at 2.29 µM].

On to `Nc1ccc(-c2ccc(Nc3cc(S(=O)(=O)O)c(N)c4c3C(=O)c3ccccc3C4=O)cc2)c(S(=O)(=O)O)c1`, for which the activity, negative = inhibition is -1.65% [at 11.4 µM].

Consider `COc1ccc(NC(=O)N2CC3(CCN(C(=O)c4c(C)noc4C)CC3)C2)cc1`, for which the AC50 entry was “inactive”.

In the case of `O=c1[nH]cc(CS(=O)(=O)Cc2c[nH]c(=O)[nH]c2=O)c(=O)[nH]1`, the activity, negative = inhibition is -10.9% [at 11.4 µM].

As for `OC[C@@H]1O[C@@H](n2cnc3c(SCc4ccccc4)ncnc32)[C@@H](O)[C@H]1O`, the activity, negative = inhibition was 7.88% [at 11.4 µM].

As to `c1cc(CSSCc2ccncc2)ccn1`, the concentration at half-maximal activity (AC50) was 2.51 µM (active).

As for `CC(C)=CCC1=C(OCC(=O)O)C(=O)c2ccccc2C1=O`, the activity, negative = inhibition was -24.9% [at 11.4 µM].

Turning to `CC(C)(Sc1ccc(CCN(CCCCC2CCCCC2)C(=O)NC2CCCCC2)cc1)C(=O)O`, the half-maximal activity concentration (AC50) is 3.98 µM (active).

As to `c1cn(-c2ccnc(-c3ccc4c(c3)OCO4)n2)cn1`, the AC50 was 0.631 µM (active).

In the case of `COc1ccc(CNc2ncncc2-c2c(C)noc2C)c(OC)c1`, the half-maximal activity concentration (AC50) was 1.26 µM (active).

`CC[C@@H]1OC(=O)[C@H](C)[C@H](O[C@@H]2C[C@](C)(OC)[C@H](O)[C@H](C)O2)[C@H](C)[C@H](O[C@@H]2O[C@@H](C)C[C@@H](N(C)C)[C@@H]2O)[C@](C)(O)C[C@H](C)[C@@H]2N[C@H](COCCOC)O[C@H]([C@@H]2C)[C@]1(C)O`: the AC50 result was “inactive”.

In the case of `CSC(=NC#N)N1CCN(c2ccc(Cl)cc2)CC1`, the AC50 entry is “inactive”.

Turning to `CC(=O)NC1=NC(=O)C(C)S1` (stereo unspecified), the activity, negative = inhibition is -3.3% [at 2.29 µM].

On to `CN(c1ccc(C(=O)NCc2ccccn2)cc1)S(C)(=O)=O`, for which the AC50 entry was “inactive”.

In the case of `Clc1ccccc1NN(Cc1ccncc1)c1ccccc1Cl`, the half-maximal activity concentration (AC50) is 0.251 µM (active).

Take `O=C(O)C1=CCNCC1`: the AC50 result was “inactive”.

`CC1=C(C(=O)OCc2ccccc2)C(c2cccnc2)c2c(n(C)c(=O)n(C)c2=O)N1` (stereo unspecified): the AC50 was 11.2 µM (active).

Consider `CN(C)S(=O)(=O)Oc1cccc(C(=O)Nc2ccccc2Cl)c1`, for which the activity, negative = inhibition was -12.3% [at 11.4 µM].

In the case of `COc1ccccc1CNc1nc(-c2c(C)noc2C)nc2ccccc12`, the concentration at half-maximal activity (AC50) is 10 µM (active).

For `N#Cc1cccc(-c2nc(N3CCNCC3)c3ccccc3n2)c1`, the AC50 is 31.6 µM (active).

For `NC(=O)c1csc(-c2ccc(CO)o2)n1`, the activity, negative = inhibition is -8.17% [at 11.4 µM].

Take `c1csc(CNc2ncncc2-c2ccc3c(c2)OCO3)c1`: the AC50 result is “inactive”.

As for `COc1ccccc1CNc1ccnc(-c2ccoc2)n1`, the AC50 was 2.51 µM (active).

On to `COc1ccc2[nH]cc(CCNc3ncnc4ccc(-c5cccnc5)cc34)c2c1`, for which the concentration at half-maximal activity (AC50) is 1 µM (active).

On to `COCCNc1ccnc(-c2ccccc2C(F)(F)F)n1`, for which the AC50 result was “inactive”.

Consider `Cc1ccc(CNC(=O)C2(NC(=O)Nc3ccc(C)cc3)CCCCC2)cc1`, for which the concentration at half-maximal activity (AC50) is 2.51 µM (active).

As for `C[C@@]12C[C@H](O)[C@@H]3[C@H](CCC4=CC(=O)CC[C@]43C)[C@H]1CC[C@@H]2c1csc(N)n1`, the AC50 was 2.51 µM (active).

In the case of `COc1cccc(-c2cncnc2NCCc2c[nH]c3ccc(OC)cc23)c1`, the half-maximal activity concentration (AC50) was 0.501 µM (active).

For the compound `CC(C)(C)n1nnnc1C(c1cccnc1)N(Cc1ccccc1)Cc1ccco1` (stereo unspecified), the AC50 is 0.794 µM (active).

For the compound `O=C(NCC1CCCO1)C(c1cccnc1)N(C(=O)Cc1cccs1)c1cccnc1` (stereo unspecified), the activity, negative = inhibition is -17.2% [at 2.29 µM].

With `C[C@@H](C(=O)NCCc1c[nH]c2ccccc12)[C@@H]1C[C@@]1(C)[C@@H](NC(=O)OCc1ccccc1)c1ccccc1`, the concentration at half-maximal activity (AC50) was 3.16 µM (active).

Consider `COCC(=O)N1CCC2(CC1)CN(C(=O)Nc1cccc(C#N)c1)C2`, for which the AC50 result was “inactive”.

For `Clc1ccccc1-c1nc(-n2ccnc2)c2ccccc2n1`, the concentration at half-maximal activity (AC50) was 0.501 µM (active).

On to `COc1ccc(NC(=O)CSc2nnc(C3CC3)n2-c2ccccc2)cc1`, for which the concentration at half-maximal activity (AC50) is 3.16 µM (active).

Turning to `C=CCNC(=O)c1ccccc1Cl`, the AC50 result is “inactive”.

In the case of `COc1ccc2nc(NC(=O)C3CCN(S(=O)(=O)c4cccc5nsnc45)CC3)sc2c1`, the concentration at half-maximal activity (AC50) is 14.1 µM (active).

Consider `Cc1ccc(C2CC(C(F)(F)F)n3nc(C(=O)NCCN4CCOCC4)cc3N2)cc1` (stereo unspecified), for which the AC50 is 7.94 µM (active).

Take `O=C(NC(=S)N(CCCCO)C1CCCCC1)c1sc2ccccc2c1Cl`: the half-maximal activity concentration (AC50) was 3.16 µM (active).

`CC(=O)Nc1ccc(-c2cc(C(=O)O)c3cc4ccccc4cc3n2)cc1`: the activity, negative = inhibition was -8.77% [at 11.4 µM].

Take `CN(C)c1ncc2nc(CCc3ccccc3)c(=O)n(-c3ccccc3)c2n1`: the AC50 is 6.31 µM (active).

With `O=C(/C=C/c1cccnc1)c1ccc(NC(=O)c2cccc(Br)c2)cc1`, the concentration at half-maximal activity (AC50) is 2.24 µM (active).

In the case of `c1cncc(CNc2ncnc3ccc(-c4ccoc4)cc23)c1`, the AC50 was 1.58 µM (active).

Regarding `CC(=O)c1ccc(NC(=O)C2(c3ccccc3)CCOCC2)cc1`, the AC50 entry is “inactive”.

For the compound `COc1ccc(OC)c(NC(=O)CC(Cc2ccccc2OC)C(=O)O)c1` (stereo unspecified), the AC50 entry was “inactive”.

As for `Nc1ncnc2c1nc(-c1ccccc1)n2[C@H]1O[C@@H](CO)[C@@H](O)[C@H]1O`, the activity, negative = inhibition was -3.38% [at 11.4 µM].

`CC[C@H](C(=O)c1cccs1)C(O)(C(F)(F)F)C(F)(F)F`: the activity, negative = inhibition is -6.43% [at 11.4 µM].

Take `CN(Cc1ccco1)c1ncncc1-c1ccccc1Cl`: the AC50 is 0.501 µM (active).

As for `C[C@@H]1O[C@@H](O)[C@@H](O)[C@H](O)[C@H]1O`, the activity, negative = inhibition is -3.34% [at 11.4 µM].

Regarding `C[C@@H](C(=O)NCc1ccccn1)[C@@H]1C[C@@]1(C)[C@@H](NC(=O)OCc1ccccc1)c1ccccc1`, the AC50 is 10 µM (active).

`O=C1C2=CC[C@H]3C(=O)N(c4cccc(Oc5ccccc5)c4)C(=O)[C@@H]3[C@@H]2[C@H](O)[C@@H]2O[C@H]12`: the activity, negative = inhibition is -4.92% [at 11.4 µM].

Consider `O=C(OCc1ccccc1)/C(=C/c1ccc(Cl)cc1)NC(=O)c1ccccc1Cl`, for which the AC50 was 0.178 µM (active).

Take `CCn1c(SCC(=O)Nc2nc3ccc(C)cc3s2)nc2c(c1=O)SC(C)C2` (stereo unspecified): the half-maximal activity concentration (AC50) was 5.01 µM (active).

Turning to `C=C(C)[C@H]1CC=C(C)/C(=N/NC(=O)CNc2ccccc2OC)C1`, the half-maximal activity concentration (AC50) was 10 µM (active).

Regarding `CCN1CCC[C@H]1CNC(=O)c1cc(S(N)(=O)=O)ccc1OC`, the AC50 result was “inactive”.

On to `Cn1c(O)c(C(C#N)=C2N=c3ccccc3=N2)c2ccccc21`, for which the AC50 was 3.55 µM (active).

For `CN(C)c1ccc(-c2cncnc2N(C)Cc2ccco2)cc1`, the half-maximal activity concentration (AC50) is 0.631 µM (active).

`C=CCN(CC=C)C(=O)C(=O)c1cc(C)n(-c2ccc([N+](=O)[O-])cc2)c1C`: the AC50 is 2.82 µM (active).

As to `CCOc1cc(/C=C2/SC(=O)N(CC(=O)N3CCc4ccccc4C3)C2=O)ccc1OCC(=O)O`, the AC50 entry is “inactive”.

For the compound `O=C(O)CSc1nc2ccccc2[nH]1`, the activity, negative = inhibition was 2.87% [at 11.4 µM].

On to `CN(C)CCCN1c2ccc3ccccc3c2Sc2cccc(Cl)c21`, for which the activity, negative = inhibition was -11.7% [at 11.4 µM].

In the case of `NC(CSS(=O)(=O)O)=N[C@@H]1C[C@H]2CC[C@@H]1C2`, the activity, negative = inhibition is -19.6% [at 11.4 µM].

For `C[C@@]12CCC(=O)C=C1CC[C@@H]1[C@@H]2[C@H](O)C[C@]2(C)[C@@H]1CC[C@]2(O)C(=O)CO`, the AC50 entry is “inactive”.

In the case of `O=C(Nc1ccccc1Cl)c1ccn[nH]1`, the AC50 entry is “inactive”.

Consider `COCC(=O)N1CCC2(CCN(Cc3ccccc3OC)CC2)CC1`, for which the AC50 result is “inactive”.

Regarding `CCCN[C@@H](C)C(=O)Nc1ccccc1C`, the AC50 result was “inactive”.

As to `COc1ccc(C(N)=O)cc1NC(=O)c1cccc(F)c1`, the AC50 entry was “inactive”.

As for `NC1CCN(c2cccc(Cl)n2)CC1`, the AC50 result was “inactive”.

For the compound `O=C(CS(=O)c1cccc(C(F)(F)F)c1)Nc1ccccc1Cl` (stereo unspecified), the AC50 is 7.94 µM (active).

For `COCCCNC(=O)Cn1nc(-c2ccccc2OC)ccc1=O`, the AC50 result was “inactive”.

`CCOC(=O)c1ccccc1NC(=O)/C(C)=C/C(=O)O`: the AC50 result was “inactive”.

Consider `COC(=O)c1c(-c2ccc3ccccc3c2)csc1NC(=O)Cc1ccc(OC)c(OC)c1`, for which the concentration at half-maximal activity (AC50) is 1.78 µM (active).

Take `CCCC1(C)Nc2ccccc2-c2nc3ccccc3n21` (stereo unspecified): the half-maximal activity concentration (AC50) was 12.6 µM (active).

`NCCCNCCCCNCCCN`: the AC50 result was “inactive”.

As for `C=CCN1CCc2cc(O)c(O)cc2[C@H](c2ccccc2)C1`, the AC50 entry was “inactive”.

Take `C/C(CCN1CCc2nc(-c3ccccc3)c(-c3ccccc3)cc2C1)=N\O[C@@H](C)CN1CCCCc2nc(C)c(C)cc21`: the half-maximal activity concentration (AC50) was 3.98 µM (active).

As for `Cc1nn(Cc2c(F)c(F)c(F)c(F)c2F)c(C)c1NC(=O)c1cccc(COc2ccccc2Cl)c1`, the AC50 is 3.98 µM (active).

Turning to `COCCn1c(=O)c(-c2cn(C)c3ccccc23)nc2cnc(N3CCNCC3)nc21`, the AC50 is 25.1 µM (active).

As to `Cc1nc2ccccc2n1CC(=O)N/N=C\c1ccccn1`, the AC50 entry was “inactive”.

As to `Cc1cc2c(cc1S(N)(=O)=O)S(=O)(=O)CCC2`, the AC50 result was “inactive”.

In the case of `C[C@@]1(C(=O)O)CCC[C@@H]1C(=O)O`, the activity, negative = inhibition is -5.72% [at 11.4 µM].

As to `COC(=O)[C@@]1(Cc2ccccc2)[C@H]2c3cc(C(=O)N(C)C)n(Cc4ccsc4Br)c3C[C@H]2CN1C(=O)c1ccccc1`, the AC50 was 1.58 µM (active).

As to `CC[C@]1(C)CC(=O)NC1=O`, the AC50 entry is “inactive”.

With `O=C(NCCO)c1ccc(Cl)cc1`, the activity, negative = inhibition is -18% [at 11.4 µM].

Regarding `CCC/C=C(\CCC)C(NS(=O)(=O)c1ccc(-c2ccccc2)cc1)c1ccc(C(=O)OC)cc1` (stereo unspecified), the AC50 result is “inactive”.

With `COc1ccc(Br)cc1/C=C/C(=O)Nc1c(C)cccc1C`, the concentration at half-maximal activity (AC50) was 4.47 µM (active).

As for `Oc1ccc(/C=N/NC(=S)NCc2ccco2)cc1`, the activity, negative = inhibition is -2.66% [at 2.29 µM].

In the case of `CS(=O)(=O)Nc1cccc(-c2cncnc2-n2ccnc2)c1`, the AC50 is 7.94 µM (active).

`COc1cccc(-c2cncnc2NCc2ccc(OC)cc2OC)c1`: the AC50 was 0.501 µM (active).

Turning to `Nc1nc2c(ncn2COCCO)c(=O)[nH]1`, the AC50 result was “inactive”.

In the case of `Cc1ccccc1OCCNC(=O)c1ccccc1Sc1ccccc1C#N`, the AC50 is 14.1 µM (active).
